The supplement of paper PMC6992640

Tested on: HCI11 (cells of an ER-positive luminal breast cancer xenograft)
Experiment: cell viability (% of vehicle); higher = less cytotoxic
Settings: 10 µM; 72 h
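Note: PDX cells carrying CMV promoter-driven luciferase, viability read as total photon flux per second by IVIS imaging following D-luciferin, vehicle control 0.1% DMSO.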

Row | SMILES | cell viability
1 | Cc1nc2c([nH]1)CCN(C(=O)c1ccc(NC(=O)c3ccccc3-c3ccccc3)cc1)c1ccccc1-2.Cl [Conivaptan HCl] | 85.3
2 | COc1nc(C)nc(Cl)c1NC1=NCCN1 [Moxonidine] | 115
3 | CC(=O)OCC(=O)NCCCOc1cccc(CN2CCCCC2)c1.Cl [Roxatidine Acetate HCl] | 120
4 | Clc1ccc2c(c1)C(N1CCNCC1)=Nc1ccccc1O2 [Amoxapine] | 85
5 | CCCNS(=O)(=O)Nc1ncnc(OCCOc2ncc(Br)cn2)c1-c1ccc(Br)cc1 [Macitentan] | 91.4
6 | OCC(O)C(O)C(O)CO (configuration not stated) [Xylitol] | 95.5
7 | CCCc1ncc(C[n+]2ccccc2C)c(N)n1.Cl.[Cl-] [Amprolium HCl] | 104
8 | Cc1c(O)c(=O)ccn1C [Deferiprone] | 77.1
9 | NC(=O)N1c2ccccc2CC(=O)c2ccccc21 [Oxcarbazepine] | 98.9
10 | CCC(C)C(=O)OC1CCC=C2C=CC(C)C(CCC3CC(O)CC(=O)O3)C21 (configuration not stated) [Mevastatin] | 120
11 | CC(=O)OC1(C(C)=O)CCC2C3CC(C)C4=CC(=O)CCC4(C)C3CCC21C (configuration not stated) [Medroxyprogesterone acetate] | 78.4
12 | CNC(C)C1CCC(N)C(OC2C(N)CC(N)C(OC3OCC(C)(O)C(NC)C3O)C2O)O1.O=S(=O)(O)O (configuration not stated) [Gentamycin Sulfate] | 101
13 | COc1ccc(CC2c3cc(OC)c(OC)cc3CC[N+]2(C)CCC(=O)OCCCCCOC(=O)CC[N+]2(C)CCc3cc(OC)c(OC)cc3C2Cc2ccc(OC)c(OC)c2)cc1OC.O=S(=O)([O-])c1ccccc1.O=S(=O)([O-])c1ccccc1 (configuration not stated) [Cisatracurium Besylate] | 109
14 | NCCCCCC(=O)O [(6-)ε-Aminocaproic acid] | 79.6
15 | CC12CCC3=C4CCC(=O)C=C4CCC3C1CCC2(O)CC#N (configuration not stated) [Dienogest] | 82.2
16 | COC(=O)Nc1nc2ccc(S(=O)c3ccccc3)cc2[nH]1 (configuration not stated) [Oxfendazole] | 93.1
17 | Cc1cn(C2CC(N=[N+]=[N-])C(CO)O2)c(=O)[nH]c1=O (configuration not stated) [Zidovudine] | 101
18 | CCN(CCO)CCCC(C)Nc1ccnc2cc(Cl)ccc12.O=S(=O)(O)O (configuration not stated) [Hydroxychloroquine Sulfate] | 81.8
19 | CC1(C)SC2C(NC(=O)C(N)c3ccccc3)C(=O)N2C1C(=O)[O-].[Na+] (configuration not stated) [Ampicillin] | 84.6
20 | CC(O)(P(=O)(O)O)P(=O)(O)O [Etidronate] | 85.2
21 | CCCNC(C)C(=O)Nc1ccccc1C.Cl (configuration not stated) [Prilocaine hydrochloride] | 113
22 | CN(C)CCC=C1c2ccccc2CCc2ccccc21.Cl [Amitriptyline HCl] | 83.2
23 | CN1CCC(=C2c3ccccc3CC(=O)c3sccc32)CC1.O=C(O)C=CC(=O)O [Ketotifen Fumarate] | 102
24 | CCOc1ccc2ccccc2c1C(=O)NC1C(=O)N2C1SC(C)(C)C2C(=O)[O-].O.[Na+] (configuration not stated) [Nafcillin Sodium] | 110
25 | Nc1ccc(S(=O)(=O)c2ccc(N)cc2)cc1 [Dapsone] | 116
26 | Nc1nc(=O)c2ncn(COC(CO)CO)c2[nH]1 [Ganciclovir] | 97.9
27 | FC(F)(F)c1ccc(C=Cc2nc(COc3ccc(CCCCn4ccnn4)cc3)co2)cc1 [Mubritinib (TAK 165)] | 62.2
